Results from PMC7862700, “An all-to-all approach to the identification of sequence-specific readers for epigenetic DNA modifications on cytosine”.

Key:
Experiment in all cases: DAPPL (digital affinity profiling via proximity ligation, sequencing); 10 mM Tris-HCl pH 7.5, 50 mM NaCl, 1 mM DTT, 4% glycerol, room temperature, 30 min; GST-TFs on glutathione beads, 16-mer random dsDNA library, 0.1% formaldehyde crosslink after washing; high values mean tight binding
FLI1 = biological target: T1, FLI1 (Homo sapiens, UniProt Q01543 1-452); details: protein: recombinant; tags: N-terminal GST; dsDNA, one strand shown
T1 sequence: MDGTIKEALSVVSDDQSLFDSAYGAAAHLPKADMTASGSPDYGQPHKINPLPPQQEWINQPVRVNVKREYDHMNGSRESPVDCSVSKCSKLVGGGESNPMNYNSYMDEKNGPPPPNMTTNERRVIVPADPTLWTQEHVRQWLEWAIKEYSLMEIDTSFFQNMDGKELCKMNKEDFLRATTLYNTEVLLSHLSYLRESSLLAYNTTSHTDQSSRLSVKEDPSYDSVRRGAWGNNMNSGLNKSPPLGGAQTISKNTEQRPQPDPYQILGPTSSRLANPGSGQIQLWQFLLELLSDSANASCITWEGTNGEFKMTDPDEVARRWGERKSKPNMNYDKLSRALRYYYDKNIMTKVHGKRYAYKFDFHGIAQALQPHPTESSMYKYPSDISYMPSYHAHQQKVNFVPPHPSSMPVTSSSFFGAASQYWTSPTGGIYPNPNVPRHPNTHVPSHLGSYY
Method in brief: (§1)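 Human transcription factors were made in yeast as GST fusions, captured on glutathione beads and barcoded with DNA. With a tag-only sample included, the pool was incubated with 200 nmole of a random double-stranded 16-mer DNA library in Tris/NaCl/DTT/glycerol buffer at room temperature for 30 min, then crosslinked with 0.1% formaldehyde after washing, ligated by proximity, amplified and sequenced. For binding signal, each hexamer's read frequency for a factor is divided by its frequency for the tag-only sample.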

ELK1 = biological target: T2, ELK1 (Homo sapiens, UniProt P19419 1-428); details: protein: recombinant; tags: N-terminal GST; dsDNA, one strand shown
T2 sequence: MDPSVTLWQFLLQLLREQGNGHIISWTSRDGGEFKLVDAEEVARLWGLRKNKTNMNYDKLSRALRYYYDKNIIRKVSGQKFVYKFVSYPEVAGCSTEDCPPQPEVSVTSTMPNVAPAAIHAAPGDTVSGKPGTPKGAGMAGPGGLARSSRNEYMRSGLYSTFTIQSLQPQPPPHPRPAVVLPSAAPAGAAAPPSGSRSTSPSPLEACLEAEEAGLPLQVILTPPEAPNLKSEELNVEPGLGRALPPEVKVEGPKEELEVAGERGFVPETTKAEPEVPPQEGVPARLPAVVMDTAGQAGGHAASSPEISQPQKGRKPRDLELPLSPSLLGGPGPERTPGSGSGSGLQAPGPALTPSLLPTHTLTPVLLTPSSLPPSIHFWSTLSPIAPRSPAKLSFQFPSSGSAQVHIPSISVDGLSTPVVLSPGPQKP
Method in brief: as §1

GABPA = biological target: T3, GABPA (Homo sapiens, UniProt Q06546 1-454); details: protein: recombinant; tags: N-terminal GST; dsDNA, one strand shown
T3 sequence: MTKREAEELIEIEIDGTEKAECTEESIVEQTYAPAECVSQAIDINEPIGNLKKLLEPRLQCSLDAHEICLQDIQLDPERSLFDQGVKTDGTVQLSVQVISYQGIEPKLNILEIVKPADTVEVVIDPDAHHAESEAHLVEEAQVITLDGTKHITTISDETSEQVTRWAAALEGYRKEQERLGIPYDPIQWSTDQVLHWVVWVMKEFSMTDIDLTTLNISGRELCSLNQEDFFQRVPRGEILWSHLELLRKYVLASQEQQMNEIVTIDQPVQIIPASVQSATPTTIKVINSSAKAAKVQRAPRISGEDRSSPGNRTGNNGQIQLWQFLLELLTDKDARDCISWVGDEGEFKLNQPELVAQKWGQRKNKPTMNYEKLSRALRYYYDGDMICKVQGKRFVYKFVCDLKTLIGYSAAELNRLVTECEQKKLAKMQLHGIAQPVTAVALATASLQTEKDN
Method in brief: as §1

ERG = biological target: T4, ERG (Homo sapiens, UniProt P11308 1-479); details: protein: recombinant; tags: N-terminal GST; dsDNA, one strand shown
T4 sequence: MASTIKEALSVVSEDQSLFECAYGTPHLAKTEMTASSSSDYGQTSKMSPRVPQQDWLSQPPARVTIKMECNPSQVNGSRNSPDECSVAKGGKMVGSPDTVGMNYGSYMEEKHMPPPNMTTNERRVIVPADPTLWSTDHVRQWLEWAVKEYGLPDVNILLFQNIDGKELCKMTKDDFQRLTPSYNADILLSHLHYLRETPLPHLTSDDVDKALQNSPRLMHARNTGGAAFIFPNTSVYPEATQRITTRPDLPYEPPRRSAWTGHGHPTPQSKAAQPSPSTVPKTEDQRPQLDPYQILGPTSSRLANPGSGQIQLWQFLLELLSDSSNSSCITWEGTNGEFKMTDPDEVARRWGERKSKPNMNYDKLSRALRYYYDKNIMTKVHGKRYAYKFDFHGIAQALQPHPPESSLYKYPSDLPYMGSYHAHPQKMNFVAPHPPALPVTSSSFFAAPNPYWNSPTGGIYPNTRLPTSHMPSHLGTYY
Method in brief: as §1

ELF1 = ELF1 (Homo sapiens, UniProt P32519 1-619); details: protein: recombinant; tags: N-terminal GST; dsDNA, one strand shown
Method in brief: as §1

EHF = biological target: T5, EHF (Homo sapiens, UniProt Q9NZC4 1-300); details: protein: recombinant; tags: N-terminal GST; dsDNA, one strand shown
T5 sequence: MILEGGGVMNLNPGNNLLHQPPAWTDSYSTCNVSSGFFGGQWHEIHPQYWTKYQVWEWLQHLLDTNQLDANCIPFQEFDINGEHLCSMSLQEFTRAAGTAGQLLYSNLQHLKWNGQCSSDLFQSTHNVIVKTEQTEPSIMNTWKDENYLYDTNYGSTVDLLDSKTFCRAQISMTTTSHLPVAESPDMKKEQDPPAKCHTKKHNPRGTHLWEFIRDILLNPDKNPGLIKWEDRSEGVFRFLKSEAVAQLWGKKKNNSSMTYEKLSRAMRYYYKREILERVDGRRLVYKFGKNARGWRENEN
Method in brief: as §1

SPI1 = SPI1 (Homo sapiens, UniProt P17947 1-270); details: protein: recombinant; tags: N-terminal GST; dsDNA, one strand shown
Method in brief: as §1

SPIB = SPIB (Homo sapiens, UniProt Q01892 1-262); details: protein: recombinant; tags: N-terminal GST; dsDNA, one strand shown
Method in brief: as §1

ELK3 = biological target: T6, ELK3 (Homo sapiens, UniProt P41970 1-407); details: protein: recombinant; tags: N-terminal GST; dsDNA, one strand shown
T6 sequence: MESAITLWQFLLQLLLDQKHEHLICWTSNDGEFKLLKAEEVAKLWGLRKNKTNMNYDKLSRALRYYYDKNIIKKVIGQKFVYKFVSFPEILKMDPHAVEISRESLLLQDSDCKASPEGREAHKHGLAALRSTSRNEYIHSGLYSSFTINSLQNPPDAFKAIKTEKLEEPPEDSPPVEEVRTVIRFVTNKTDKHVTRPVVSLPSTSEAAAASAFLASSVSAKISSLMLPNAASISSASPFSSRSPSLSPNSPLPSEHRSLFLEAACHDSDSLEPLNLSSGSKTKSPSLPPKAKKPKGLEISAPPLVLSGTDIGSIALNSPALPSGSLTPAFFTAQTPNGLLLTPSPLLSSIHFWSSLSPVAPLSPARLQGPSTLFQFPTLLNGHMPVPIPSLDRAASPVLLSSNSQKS
Method in brief: as §1

FEV = biological target: T7, FEV (Homo sapiens, UniProt Q99581 1-238); details: protein: recombinant; tags: N-terminal GST; dsDNA, one strand shown
T7 sequence: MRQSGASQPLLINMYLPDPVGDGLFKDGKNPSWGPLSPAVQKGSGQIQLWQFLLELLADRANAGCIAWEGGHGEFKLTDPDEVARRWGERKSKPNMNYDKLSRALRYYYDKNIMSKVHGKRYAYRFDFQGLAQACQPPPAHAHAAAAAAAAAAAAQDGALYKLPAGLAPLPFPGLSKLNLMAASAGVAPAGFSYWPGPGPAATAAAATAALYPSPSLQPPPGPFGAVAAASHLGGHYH
Method in brief: as §1

ETV5 = ETV5 (Homo sapiens, UniProt P41161 1-510); details: protein: recombinant; tags: N-terminal GST; dsDNA, one strand shown
Method in brief: as §1

HSF1 = HSF1 (Homo sapiens, UniProt Q00613 1-529); details: protein: recombinant; tags: N-terminal GST; chain copies: 3; dsDNA, one strand shown
Method in brief: as §1

SPIC = biological target: T8, SPIC (Homo sapiens, UniProt Q8N5J4 1-248); details: protein: recombinant; tags: N-terminal GST; dsDNA, one strand shown
T8 sequence: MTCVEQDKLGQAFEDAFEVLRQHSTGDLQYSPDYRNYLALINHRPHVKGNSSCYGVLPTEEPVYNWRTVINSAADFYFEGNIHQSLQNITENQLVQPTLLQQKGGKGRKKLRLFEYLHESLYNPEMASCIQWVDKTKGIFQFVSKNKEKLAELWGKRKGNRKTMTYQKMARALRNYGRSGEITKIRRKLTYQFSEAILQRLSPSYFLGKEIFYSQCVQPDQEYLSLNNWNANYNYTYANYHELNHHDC
Method in brief: as §1

ELF4 = ELF4 (Homo sapiens, UniProt Q99607 1-663); details: protein: recombinant; tags: N-terminal GST; dsDNA, one strand shown
Method in brief: as §1

ELK4 = biological target: T9, ELK4 (Homo sapiens, UniProt P28324-2 1-405); details: protein: recombinant; tags: N-terminal GST; dsDNA, one strand shown
T9 sequence: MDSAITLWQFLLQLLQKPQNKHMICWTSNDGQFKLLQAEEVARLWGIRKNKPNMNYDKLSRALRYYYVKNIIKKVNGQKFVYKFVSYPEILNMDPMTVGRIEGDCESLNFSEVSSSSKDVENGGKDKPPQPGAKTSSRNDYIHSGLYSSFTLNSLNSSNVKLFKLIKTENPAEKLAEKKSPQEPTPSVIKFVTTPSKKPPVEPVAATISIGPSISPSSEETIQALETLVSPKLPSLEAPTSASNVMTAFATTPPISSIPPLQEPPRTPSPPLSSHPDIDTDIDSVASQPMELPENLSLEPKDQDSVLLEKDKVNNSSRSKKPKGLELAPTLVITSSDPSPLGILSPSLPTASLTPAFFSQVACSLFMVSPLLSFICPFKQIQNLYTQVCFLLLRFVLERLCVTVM
Method in brief: as §1

ETV2 = biological target: T10, ETV2 (Homo sapiens, UniProt O00321 1-342); details: protein: recombinant; tags: N-terminal GST; dsDNA, one strand shown
T10 sequence: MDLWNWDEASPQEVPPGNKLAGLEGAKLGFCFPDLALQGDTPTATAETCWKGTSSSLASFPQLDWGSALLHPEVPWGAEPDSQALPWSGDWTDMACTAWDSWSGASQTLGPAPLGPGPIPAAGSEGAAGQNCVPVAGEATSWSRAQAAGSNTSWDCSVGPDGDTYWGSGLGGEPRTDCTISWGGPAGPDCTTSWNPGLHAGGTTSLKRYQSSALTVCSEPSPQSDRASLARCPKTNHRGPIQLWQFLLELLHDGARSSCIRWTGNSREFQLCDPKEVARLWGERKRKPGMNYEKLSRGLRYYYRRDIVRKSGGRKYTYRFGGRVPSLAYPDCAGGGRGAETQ
Method in brief: as §1

ELF3 = biological target: T11, ELF3 (Homo sapiens, UniProt P78545 1-371); details: protein: recombinant; tags: N-terminal GST; dsDNA, one strand shown
T11 sequence: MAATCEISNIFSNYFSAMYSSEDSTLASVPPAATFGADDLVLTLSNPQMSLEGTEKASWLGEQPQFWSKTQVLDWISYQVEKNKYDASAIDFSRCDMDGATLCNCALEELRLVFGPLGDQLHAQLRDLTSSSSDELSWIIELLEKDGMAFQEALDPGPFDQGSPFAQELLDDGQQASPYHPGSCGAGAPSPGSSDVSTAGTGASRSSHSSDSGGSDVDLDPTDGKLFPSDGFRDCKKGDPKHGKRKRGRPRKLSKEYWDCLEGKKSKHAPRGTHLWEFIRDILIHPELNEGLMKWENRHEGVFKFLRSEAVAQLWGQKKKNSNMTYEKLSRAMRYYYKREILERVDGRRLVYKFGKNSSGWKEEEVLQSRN
Method in brief: as §1

CRX = CRX (Homo sapiens, UniProt O43186 1-299); details: protein: recombinant; tags: N-terminal GST; dsDNA, one strand shown
Method in brief: as §1

ETV1 = ETV1 (Homo sapiens, UniProt P50549 1-477); details: protein: recombinant; tags: N-terminal GST; dsDNA, one strand shown
Method in brief: as §1

Chain of ETV5 (P41161 whole entry): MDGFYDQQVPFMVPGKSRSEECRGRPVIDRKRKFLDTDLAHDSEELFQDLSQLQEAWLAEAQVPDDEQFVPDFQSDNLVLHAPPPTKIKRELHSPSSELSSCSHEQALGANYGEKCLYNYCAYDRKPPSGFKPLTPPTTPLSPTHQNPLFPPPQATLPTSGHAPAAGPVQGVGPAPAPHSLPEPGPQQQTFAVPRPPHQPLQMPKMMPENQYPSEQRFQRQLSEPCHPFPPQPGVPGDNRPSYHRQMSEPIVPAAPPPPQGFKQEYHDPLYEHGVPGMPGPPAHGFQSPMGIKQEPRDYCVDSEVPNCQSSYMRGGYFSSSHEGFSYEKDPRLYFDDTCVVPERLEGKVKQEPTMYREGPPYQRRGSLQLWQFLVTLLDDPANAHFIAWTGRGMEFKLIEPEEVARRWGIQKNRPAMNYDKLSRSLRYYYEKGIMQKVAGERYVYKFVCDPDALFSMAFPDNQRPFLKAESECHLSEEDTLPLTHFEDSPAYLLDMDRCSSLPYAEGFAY
Chain of ELF1 (P32519 whole entry): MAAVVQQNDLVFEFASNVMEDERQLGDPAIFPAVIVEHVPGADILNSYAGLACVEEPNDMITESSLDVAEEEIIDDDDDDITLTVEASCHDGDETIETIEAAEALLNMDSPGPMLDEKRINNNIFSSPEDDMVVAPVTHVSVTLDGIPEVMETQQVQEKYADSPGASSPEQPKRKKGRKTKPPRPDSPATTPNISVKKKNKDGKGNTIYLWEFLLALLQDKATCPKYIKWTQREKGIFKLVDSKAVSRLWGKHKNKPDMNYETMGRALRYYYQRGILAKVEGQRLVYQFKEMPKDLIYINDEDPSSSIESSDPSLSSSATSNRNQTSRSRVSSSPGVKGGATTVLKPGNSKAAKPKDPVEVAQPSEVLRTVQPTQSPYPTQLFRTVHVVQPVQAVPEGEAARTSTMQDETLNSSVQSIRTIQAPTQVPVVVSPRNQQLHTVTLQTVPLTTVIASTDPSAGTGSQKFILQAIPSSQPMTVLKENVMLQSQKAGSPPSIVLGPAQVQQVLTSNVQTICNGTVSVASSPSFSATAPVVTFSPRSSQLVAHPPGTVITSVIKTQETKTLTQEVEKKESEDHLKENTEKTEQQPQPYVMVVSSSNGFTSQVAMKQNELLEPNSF
Chain of CRX (O43186 whole entry): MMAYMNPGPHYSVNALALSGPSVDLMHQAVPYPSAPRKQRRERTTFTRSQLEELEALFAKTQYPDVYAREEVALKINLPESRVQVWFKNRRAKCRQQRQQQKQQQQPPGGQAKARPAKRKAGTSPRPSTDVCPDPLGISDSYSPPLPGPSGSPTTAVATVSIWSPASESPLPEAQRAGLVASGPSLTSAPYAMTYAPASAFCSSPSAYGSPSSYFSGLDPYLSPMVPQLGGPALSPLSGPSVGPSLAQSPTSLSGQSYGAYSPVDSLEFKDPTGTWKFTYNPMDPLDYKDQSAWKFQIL
Chain of SPIB (Q01892 whole entry): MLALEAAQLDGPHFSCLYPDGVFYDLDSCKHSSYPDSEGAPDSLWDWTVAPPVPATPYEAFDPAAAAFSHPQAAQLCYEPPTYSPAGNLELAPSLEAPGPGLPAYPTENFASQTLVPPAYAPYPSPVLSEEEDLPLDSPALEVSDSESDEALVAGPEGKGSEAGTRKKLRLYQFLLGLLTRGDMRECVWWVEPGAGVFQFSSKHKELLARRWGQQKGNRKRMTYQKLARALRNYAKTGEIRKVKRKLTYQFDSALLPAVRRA
Chain of ETV1 (P50549 whole entry): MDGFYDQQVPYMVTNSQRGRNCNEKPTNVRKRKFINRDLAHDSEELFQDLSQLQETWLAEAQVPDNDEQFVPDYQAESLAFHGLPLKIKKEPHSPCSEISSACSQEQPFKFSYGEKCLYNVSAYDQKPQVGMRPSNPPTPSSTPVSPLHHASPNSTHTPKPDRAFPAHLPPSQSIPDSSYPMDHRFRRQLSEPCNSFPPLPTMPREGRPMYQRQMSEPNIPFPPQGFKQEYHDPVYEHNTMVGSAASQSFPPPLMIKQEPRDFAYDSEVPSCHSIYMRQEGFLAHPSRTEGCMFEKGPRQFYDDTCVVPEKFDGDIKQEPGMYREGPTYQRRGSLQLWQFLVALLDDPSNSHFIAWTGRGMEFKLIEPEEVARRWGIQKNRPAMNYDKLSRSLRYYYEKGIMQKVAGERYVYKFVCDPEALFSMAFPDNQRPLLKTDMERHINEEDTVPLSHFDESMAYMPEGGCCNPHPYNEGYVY
Chain of ELF4 (Q99607 whole entry): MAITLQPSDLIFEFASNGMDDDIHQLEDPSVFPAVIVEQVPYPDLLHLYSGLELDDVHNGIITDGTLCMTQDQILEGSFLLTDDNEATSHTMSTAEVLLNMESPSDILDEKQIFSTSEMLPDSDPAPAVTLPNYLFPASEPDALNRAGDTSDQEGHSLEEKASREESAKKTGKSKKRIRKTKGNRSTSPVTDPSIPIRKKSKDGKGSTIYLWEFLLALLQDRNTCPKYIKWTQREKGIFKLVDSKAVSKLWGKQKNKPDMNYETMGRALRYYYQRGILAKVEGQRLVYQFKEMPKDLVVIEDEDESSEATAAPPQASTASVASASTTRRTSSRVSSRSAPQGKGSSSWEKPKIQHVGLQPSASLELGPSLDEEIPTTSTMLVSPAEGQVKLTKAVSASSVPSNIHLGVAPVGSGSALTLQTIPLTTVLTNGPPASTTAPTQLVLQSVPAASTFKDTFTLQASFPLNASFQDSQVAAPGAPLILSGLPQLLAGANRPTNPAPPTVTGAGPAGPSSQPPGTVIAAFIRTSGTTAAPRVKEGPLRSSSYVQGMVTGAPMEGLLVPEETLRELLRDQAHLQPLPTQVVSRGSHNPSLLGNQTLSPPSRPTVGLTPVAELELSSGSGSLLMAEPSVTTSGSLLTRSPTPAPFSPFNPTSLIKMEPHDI
Chain of HSF1 (Q00613 whole entry): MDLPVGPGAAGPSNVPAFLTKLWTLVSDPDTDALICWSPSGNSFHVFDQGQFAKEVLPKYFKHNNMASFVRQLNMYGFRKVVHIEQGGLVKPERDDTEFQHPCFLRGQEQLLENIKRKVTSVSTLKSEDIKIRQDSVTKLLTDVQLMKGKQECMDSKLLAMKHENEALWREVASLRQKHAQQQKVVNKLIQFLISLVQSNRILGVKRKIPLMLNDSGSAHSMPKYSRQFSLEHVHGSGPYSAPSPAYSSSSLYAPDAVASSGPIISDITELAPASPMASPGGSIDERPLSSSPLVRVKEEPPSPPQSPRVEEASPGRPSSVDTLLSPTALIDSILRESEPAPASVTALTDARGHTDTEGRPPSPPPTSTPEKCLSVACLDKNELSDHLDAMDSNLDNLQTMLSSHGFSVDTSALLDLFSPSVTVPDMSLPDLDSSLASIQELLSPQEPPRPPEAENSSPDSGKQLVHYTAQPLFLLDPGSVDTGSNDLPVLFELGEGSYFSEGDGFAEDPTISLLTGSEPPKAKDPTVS

In the case of TCCTCA, the binding signal (FLI1) is reported as 1.53 fold enrichment (6-mer frequency, TF over GST control), the binding signal (ELK1) is reported as 1.47 fold enrichment (6-mer frequency, TF over GST control) and the binding signal (GABPA) is reported as 1.6 fold enrichment (6-mer frequency, TF over GST control). The binding signal (ERG) was 1.51 fold enrichment (6-mer frequency, TF over GST control), the binding signal (ELF1) was 1.49 fold enrichment (6-mer frequency, TF over GST control) and the binding signal (EHF) was 1.65 fold enrichment (6-mer frequency, TF over GST control). For the same sequence, the binding signal (SPI1) was 2.25 fold enrichment (6-mer frequency, TF over GST control), the binding signal (SPIB) was 1.6 fold enrichment (6-mer frequency, TF over GST control) and the binding signal (ELK3) was 1.55 fold enrichment (6-mer frequency, TF over GST control). The binding signal (FEV) was 1.52 fold enrichment (6-mer frequency, TF over GST control), the binding signal (ETV5) was 1.52 fold enrichment (6-mer frequency, TF over GST control) and the binding signal (HSF1) was 1.2 fold enrichment (6-mer frequency, TF over GST control). The binding signal (SPIC) was 1.63 fold enrichment (6-mer frequency, TF over GST control), the binding signal (ELF4) was 1.57 fold enrichment (6-mer frequency, TF over GST control) and the binding signal (ELK4) was 1.67 fold enrichment (6-mer frequency, TF over GST control). For the same sequence, the binding signal (ETV2) was 1.66 fold enrichment (6-mer frequency, TF over GST control), the binding signal (ELF3) was 1.44 fold enrichment (6-mer frequency, TF over GST control) and the binding signal (CRX) was 1.4 fold enrichment (6-mer frequency, TF over GST control). The binding signal (ETV1) was 1.48 fold enrichment (6-mer frequency, TF over GST control).
